Holding throughout (experiment): universal protein binding microarray (PBM); transcription factors of Arabidopsis thaliana; high values mean tight binding
The target of one experiment is T1, GST-ANAC092(1-176) (Arabidopsis thaliana, UniProt Q9FKA0 1-176).
T1 sequence: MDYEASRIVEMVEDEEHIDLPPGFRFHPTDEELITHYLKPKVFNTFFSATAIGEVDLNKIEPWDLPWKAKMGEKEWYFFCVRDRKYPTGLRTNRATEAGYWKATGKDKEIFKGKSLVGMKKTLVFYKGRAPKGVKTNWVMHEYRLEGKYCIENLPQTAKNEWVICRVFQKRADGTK
The note with it: protein: recombinant; tags: GST; chain copies: 2; dsDNA, one strand shown. The gist of the method: (§1)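 Protein amounts were determined by A280 or anti-GST western blot after glutathione–Sepharose 4B purification of GST-tagged proteins induced in cells, with zinc acetate included for zinc-finger proteins. Duplicate runs at 200 to 500 nM final were done on custom all-10-mer Agilent 4 × 180K arrays made double-stranded by primer extension. The normalised enrichment score (E-score) over gapped and ungapped 8-mers is the measure of binding.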

The next experiment concerns the target T2, GST-ANAC019 NAC domain (Arabidopsis thaliana, UniProt Q9C932 14-162).
T2 sequence: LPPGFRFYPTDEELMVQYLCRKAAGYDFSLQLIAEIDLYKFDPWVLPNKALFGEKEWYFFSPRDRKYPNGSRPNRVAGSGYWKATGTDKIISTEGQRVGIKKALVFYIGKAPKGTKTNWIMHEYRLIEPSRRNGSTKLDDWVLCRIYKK
The note with it: protein: recombinant; tags: GST; chain copies: 2; dsDNA, one strand shown. The gist of the method:
as §1

For experiment [1], the target named is T3, GST-ANAC092(1-285) full length (Arabidopsis thaliana, UniProt Q9FKA0 1-285).
T3 sequence: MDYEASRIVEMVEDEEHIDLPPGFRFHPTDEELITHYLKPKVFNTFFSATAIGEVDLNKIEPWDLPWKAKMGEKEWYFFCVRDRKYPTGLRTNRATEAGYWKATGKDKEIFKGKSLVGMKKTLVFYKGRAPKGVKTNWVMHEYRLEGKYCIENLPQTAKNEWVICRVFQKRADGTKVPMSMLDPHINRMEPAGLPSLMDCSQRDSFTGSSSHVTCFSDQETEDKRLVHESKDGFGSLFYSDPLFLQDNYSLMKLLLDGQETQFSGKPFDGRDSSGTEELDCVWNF
As to conditions: protein: recombinant; tags: GST; chain copies: 2; dsDNA, one strand shown. The gist of the method:
as §1

A further experiment addresses T4, GST-NST2(1-184) (Arabidopsis thaliana, UniProt Q9M274 1-184).
T4 sequence: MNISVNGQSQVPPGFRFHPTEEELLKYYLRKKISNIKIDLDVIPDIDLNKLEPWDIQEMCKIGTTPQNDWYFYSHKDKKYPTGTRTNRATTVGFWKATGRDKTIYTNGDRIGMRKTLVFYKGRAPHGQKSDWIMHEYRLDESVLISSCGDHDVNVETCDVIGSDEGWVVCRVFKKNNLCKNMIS
The note with it: protein: recombinant; tags: GST; chain copies: 2; dsDNA, one strand shown. The procedure, abridged:
as §1

For another experiment, the target named is T5, GST-NTL8 NAC domain (Arabidopsis thaliana, UniProt Q9XIN7 14-156).
T5 sequence: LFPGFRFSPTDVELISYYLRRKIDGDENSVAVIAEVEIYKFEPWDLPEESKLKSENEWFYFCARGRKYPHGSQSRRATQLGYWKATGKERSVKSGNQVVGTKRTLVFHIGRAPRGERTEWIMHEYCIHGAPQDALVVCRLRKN
The note with it: protein: recombinant; tags: GST; chain copies: 2; dsDNA, one strand shown. The procedure, abridged:
as §1

For another experiment, the target named is T6, GST-SND1(1-203) (Arabidopsis thaliana, UniProt Q9LPI7 1-203).
T6 sequence: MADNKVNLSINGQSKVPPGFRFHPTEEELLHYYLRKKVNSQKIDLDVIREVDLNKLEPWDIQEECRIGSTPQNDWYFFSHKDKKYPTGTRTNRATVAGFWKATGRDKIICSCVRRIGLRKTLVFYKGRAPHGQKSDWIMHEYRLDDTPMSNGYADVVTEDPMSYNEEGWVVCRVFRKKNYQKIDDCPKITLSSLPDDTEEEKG
As to conditions: protein: recombinant; tags: GST; chain copies: 2; dsDNA, one strand shown. The gist of the method:
as §1

A further experiment deals with T7, GST-VND3 NAC domain (Arabidopsis thaliana, UniProt Q9FH59 12-162).
T7 sequence: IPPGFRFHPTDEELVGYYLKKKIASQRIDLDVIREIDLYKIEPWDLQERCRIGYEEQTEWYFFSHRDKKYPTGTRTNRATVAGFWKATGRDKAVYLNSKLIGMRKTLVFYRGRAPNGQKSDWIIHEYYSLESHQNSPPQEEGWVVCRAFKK
As to conditions: protein: recombinant; tags: GST; chain copies: 2; dsDNA, one strand shown. The procedure, abridged:
as §1

The target of another experiment is T8, GST-ANAC055(1-171) (Arabidopsis thaliana, UniProt Q9LDY8 1-171).
T8 sequence: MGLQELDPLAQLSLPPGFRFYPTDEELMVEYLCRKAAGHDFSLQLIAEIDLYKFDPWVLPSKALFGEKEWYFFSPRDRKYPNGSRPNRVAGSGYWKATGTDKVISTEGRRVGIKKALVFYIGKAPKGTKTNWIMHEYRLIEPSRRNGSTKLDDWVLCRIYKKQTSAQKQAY
As to conditions: protein: recombinant; tags: GST; chain copies: 2; dsDNA, one strand shown. The gist of the method:
as §1

Another experiment addresses T9, GST-ATAF1 NAC domain (Arabidopsis thaliana, UniProt Q39013 7-158).
T9 sequence: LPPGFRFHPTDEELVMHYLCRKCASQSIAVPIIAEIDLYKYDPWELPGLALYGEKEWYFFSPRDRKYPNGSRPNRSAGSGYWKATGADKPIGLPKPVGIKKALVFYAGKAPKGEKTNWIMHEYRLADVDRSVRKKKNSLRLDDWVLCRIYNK
The note with it: protein: recombinant; tags: GST; chain copies: 2; dsDNA, one strand shown. The procedure, abridged:
as §1

Another experiment deals with GST-WRKY1(266-371) (Arabidopsis thaliana, UniProt Q9SI37 266-371). The note with it: protein: recombinant; tags: GST; dsDNA, one strand shown. The gist of the method: as §1
GST-WRKY1(266-371), sequence (Q9SI37 266-371): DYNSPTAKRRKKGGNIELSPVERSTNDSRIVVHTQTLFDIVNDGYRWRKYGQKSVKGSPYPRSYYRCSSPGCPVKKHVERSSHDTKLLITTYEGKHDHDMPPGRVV
For a further experiment, the target named is GST-NTL6(1-168) (Arabidopsis thaliana, UniProt Q9SCK6 1-168). As to conditions: protein: recombinant; tags: GST; chain copies: 2; dsDNA, one strand shown. The gist of the method:
as §1

In a further experiment the target is T10, GST-NAP(1-166) (Arabidopsis thaliana, UniProt O49255 1-166).
T10 sequence: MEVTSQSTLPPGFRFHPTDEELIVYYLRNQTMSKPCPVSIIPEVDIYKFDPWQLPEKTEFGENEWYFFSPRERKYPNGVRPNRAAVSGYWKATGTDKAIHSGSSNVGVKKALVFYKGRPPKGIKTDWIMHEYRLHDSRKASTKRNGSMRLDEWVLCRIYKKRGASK
As to conditions: protein: recombinant; tags: GST; chain copies: 2; dsDNA, one strand shown. The gist of the method:
as §1

GST-NTL6(1-168), sequence (Q9SCK6 1-168): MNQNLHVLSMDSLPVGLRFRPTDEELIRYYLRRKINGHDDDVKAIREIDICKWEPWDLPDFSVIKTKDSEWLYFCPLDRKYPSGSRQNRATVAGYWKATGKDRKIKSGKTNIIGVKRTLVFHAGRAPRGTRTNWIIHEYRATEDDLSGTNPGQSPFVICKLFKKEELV

On to CCACGCTA, for which the binding signal with GST-ANAC092(1-176) turned out to be 0.405 E-score; in the experiment with GST-ANAC019 NAC domain it was 0.155 E-score; in [1], 0.432 E-score; with GST-NST2(1-184), 0.219 E-score; with GST-NTL8 NAC domain it was 0.0925 E-score; in the experiment with GST-SND1(1-203), 0.329 E-score. Also, the binding signal in the experiment with GST-VND3 NAC domain was determined as 0.0665 E-score.
Consider GTCAATTA, for which the binding signal came to 0.0852 E-score with GST-ANAC055(1-171); 0.202 E-score with GST-ATAF1 NAC domain; 0.159 E-score in experiment [1]; 0.147 E-score with GST-NST2(1-184); 0.122 E-score with GST-SND1(1-203); 0.104 E-score with GST-VND3 NAC domain. Besides, the binding signal with GST-WRKY1(266-371) came out at 0.42 E-score.
Consider CAGGGAAA, for which the binding signal came out at 0.141 E-score with GST-ANAC092(1-176); 0.0693 E-score in the experiment with GST-NTL6(1-168); 0.115 E-score with GST-ANAC019 NAC domain; 0.102 E-score in experiment [1]; 0.407 E-score with GST-NTL8 NAC domain; 0.0967 E-score in the experiment with GST-SND1(1-203). The binding signal with GST-VND3 NAC domain is 0.0593 E-score.
Regarding ATTAAGTA, the binding signal was 0.0822 E-score in the experiment with GST-ANAC092(1-176); 0.441 E-score with GST-NTL6(1-168); 0.182 E-score with GST-ANAC055(1-171); 0.215 E-score with GST-ATAF1 NAC domain; 0.144 E-score in experiment [1]; 0.231 E-score with GST-NST2(1-184). Besides, the results for the binding signal in the experiment with GST-SND1(1-203) and in the experiment with GST-VND3 NAC domain were 0.267 E-score and 0.131 E-score, respectively.
In the case of ACGTTATC, the binding signal in the experiment with GST-ANAC092(1-176) is 0.384 E-score; in the experiment with GST-ANAC055(1-171) it was 0.0511 E-score; in the experiment with GST-ATAF1 NAC domain it was 0.17 E-score; in experiment [1], 0.431 E-score; with GST-NAP(1-166), 0.162 E-score; in the experiment with GST-NST2(1-184), 0.299 E-score. Besides, the binding signal in the experiment with GST-SND1(1-203) stood at 0.423 E-score; with GST-VND3 NAC domain it was 0.208 E-score.
CTTGACTA: the binding signal with GST-ANAC019 NAC domain worked out at 0.0925 E-score; with GST-ANAC055(1-171), 0.0781 E-score; with GST-ATAF1 NAC domain, 0.142 E-score; with GST-NST2(1-184), 0.0888 E-score; with GST-NTL8 NAC domain it was 0.0949 E-score; in the experiment with GST-SND1(1-203) it was 0.0644 E-score. In addition, the binding signal with GST-VND3 NAC domain was determined as 0.159 E-score; with GST-WRKY1(266-371) it was 0.462 E-score.
In the case of GTCAAAAC, the binding signal with GST-ATAF1 NAC domain is 0.178 E-score; in [1], 0.11 E-score; in the experiment with GST-NAP(1-166), 0.111 E-score; with GST-NTL8 NAC domain it was 0.0569 E-score; in the experiment with GST-SND1(1-203), 0.148 E-score; in the experiment with GST-VND3 NAC domain, 0.176 E-score. Besides, the binding signal with GST-WRKY1(266-371) was found to be 0.447 E-score.

The values are drawn from PMC4081100, “A DNA-binding-site landscape and regulatory network analysis for NAC transcription factors in Arabidopsis thaliana”.
